The source of these data is the supplement of paper PMC3334620.

Over roughly 33,000 sequences, “E-score (-0.5 to 0.5)” has its median near -0.015; the highest 2% begin near 0.3. The list comes from a sample in which the highest values are over-represented; it also holds similar and randomly drawn sequences.

The assay concerns the target T1, Abf1 (UniProt P14164).
T1 sequence: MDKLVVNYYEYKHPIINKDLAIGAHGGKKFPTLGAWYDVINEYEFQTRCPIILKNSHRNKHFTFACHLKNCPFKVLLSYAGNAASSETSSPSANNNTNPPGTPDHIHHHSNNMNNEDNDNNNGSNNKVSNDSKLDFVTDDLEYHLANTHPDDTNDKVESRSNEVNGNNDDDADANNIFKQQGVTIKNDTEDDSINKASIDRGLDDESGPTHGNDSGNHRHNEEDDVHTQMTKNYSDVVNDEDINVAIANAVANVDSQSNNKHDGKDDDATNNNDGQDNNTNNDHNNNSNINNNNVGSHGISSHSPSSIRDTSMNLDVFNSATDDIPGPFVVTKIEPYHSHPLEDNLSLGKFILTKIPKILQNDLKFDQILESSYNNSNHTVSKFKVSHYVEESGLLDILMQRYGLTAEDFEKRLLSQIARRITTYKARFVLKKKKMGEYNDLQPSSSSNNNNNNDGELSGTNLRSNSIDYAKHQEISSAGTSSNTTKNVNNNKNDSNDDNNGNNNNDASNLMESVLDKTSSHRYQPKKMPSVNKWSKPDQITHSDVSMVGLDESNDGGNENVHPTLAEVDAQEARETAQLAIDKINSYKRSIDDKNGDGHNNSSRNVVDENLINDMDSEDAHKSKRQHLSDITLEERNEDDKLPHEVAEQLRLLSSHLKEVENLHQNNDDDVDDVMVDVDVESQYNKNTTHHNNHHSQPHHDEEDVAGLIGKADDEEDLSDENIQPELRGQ
As to the kind of experiment: PBM E-score (8-mer binding enrichment) (E-score (-0.5 to 0.5)); higher = stronger / more preferred TF binding. The conditions noted are these: protein concentration: 200 nM; construct: GST-full length. The protocol: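 Universal 'all 10-mer' protein binding microarrays (Agilent AMADID 015681) probed with GST-tagged S. cerevisiae TFs (full-length or DBD) made by in vitro transcription/translation (PURExpress), about 100-200 nM. Bound TF was detected with fluorescent anti-GST. Each ungapped 8-mer (which stands for itself and its reverse complement) is scored by the PBM enrichment score (E-score), a modified Wilcoxon-Mann-Whitney statistic from -0.5 to +0.5, computed with the Universal PBM Analysis Suite. Scale: above 0.35 generally sequence-specific binding.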
Turning to AATGACTA, the “PBM E-score” value stood at 0.222. As for GTGATCAC, the “PBM E-score” value turned out to be 0.386. As for GTAACTAA, the figure is -0.0125; as for AAAGATCA, 0.164; as for ATCACTGC, 0.32. Then CGTCACGA, with 0.336; and CGCTGTCC, with 0.108; and TAGGTCAA, with 0.0576. Then TACCGTCA, with 0.262; and AACTGCGA, with -0.0488; and TAAGACTA, with -0.0858.

AATACTAT: the “PBM E-score” value is -0.00924. For AGAGCGTC, the “PBM E-score” value was determined as 0.0295. Consider GTGGTGTA, for which the “PBM E-score” value was found to be -0.0517. As for ACCCGTAA, the figure is 0.0373; as for TTCGTCAA, 0.151; as for CGCGTACG, 0.271.

For the sequence CATACGGC, the “PBM E-score” value was 0.346. Take ATCGTGTA: the “PBM E-score” value amounted to 0.376. Then GATGTCAA, with -0.0282; and AATTGAAG, with -0.0559. As to AACGTACG, the “PBM E-score” value was 0.222. Then GACCGTGC, with 0.108; and TCTTCTCA, with 0.0808. Then TAATTGGA, with 0.141; and CATCGTAC, with 0.382; and ACGTACGT, with 0.335.

With CGTCGTTA, the “PBM E-score” value is 0.257. As to CACGGCGA, the “PBM E-score” value stood at 0.305. Consider ACAGGGGG, for which the “PBM E-score” value is -0.357. For the sequence GCGTACTA, the “PBM E-score” value stood at -0.0501. Regarding GGGGATCA, the “PBM E-score” value is -0.0388. As for ACCCAGAA, the figure is -0.0336.

With CGTCTTTC, the “PBM E-score” value is 0.0707.

Take AACGATAG: the “PBM E-score” value was 0.265. As to AATCGAAA, the “PBM E-score” value is 0.126. As for ACTGCGAT, the figure is -0.0827. Then AACGACAC, with 0.238; and GGACGACC, with 0.0608; and AATGACGC, with 0.106. As for CATCACTC, the figure is 0.385; as for GAAATTCA, 0.0636. As to AATGACAC, the “PBM E-score” value was 0.227. Take CTAGGAGA: the “PBM E-score” value was found to be -0.236. Regarding CACAGTTA, the “PBM E-score” value is 0.164. In the case of AAGGCGGC, the “PBM E-score” value came out at -0.00603. In the case of CGTACATC, the “PBM E-score” value was 0.134.

Consider ACGGACGA, for which the “PBM E-score” value is 0.263. Turning to GTTAGCAA, the “PBM E-score” value amounted to 0.104.

On to CGATTCAC, for which the “PBM E-score” value is 0.192. Then ATTGATCA, with 0.267; and AAGATCGC, with 0.169; and AACGATAT, with 0.385.

As for GAGATCAA, the “PBM E-score” value is 0.109. Regarding CGTTATAC, the “PBM E-score” value came out at 0.303. On to AAATTCGT, for which the “PBM E-score” value is 0.328. As for GCGTATCA, the figure is 0.109; as for AATGTCGT, 0.302. Then AAACTCCT, with -0.13; and CGACGACG, with 0.177.

Regarding ATACGAAG, the “PBM E-score” value was found to be 0.328. As for AAACGACG, the figure is 0.238; as for ACACTCAA, 0.123. Then TGTATAAA, with 0.116; and GGATGTCA, with 0.171; and AAGTGAGA, with 0.0815. CCTCCCAG: the “PBM E-score” value turned out to be -0.196. Consider ACGAAAAC, for which the “PBM E-score” value turned out to be 0.316. As for AATAAAAT, the figure is 0.2; as for AGATATCG, 0.11. Turning to GAGACATA, the “PBM E-score” value stood at 0.0808. Then ATAACCAT, with 0.0871.

In the case of AGTGAAGA, the “PBM E-score” value was 0.129. As for TCGATTAA, the figure is 0.0311; as for ATGACAGC, 0.199. As for CCGCGAGA, the figure is -0.0337; as for ATGTTCGC, 0.00598. Then CATTCGTC, with 0.222; and ATATCATG, with 0.297; and AGGATATC, with 0.24. Regarding GATGCCAC, the “PBM E-score” value is 0.049.

With CGGCCAAC, the “PBM E-score” value was -0.133. Turning to AAAGTATA, the “PBM E-score” value is 0.101. Then ACGTATCA, with 0.33. Then ATATCACA, with 0.282; and CTTTACCC, with -0.141.
